Reference: PubChem BioAssay AID720621 (The Scripps Research Institute Molecular Screening Center, 2013)
The other results are listed elsewhere or left out. A number with no mark means an inactive call. Activity calls are given as the source filed them.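 The calls were made as follows: active = inhibition above the mean of test compounds lying between the control limits plus 3 SD of those (cut at about 14% in these data); inactive = the rest.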

Biological target: Fibrinogen beta chain (Homo sapiens) (UniProt P02675)
Assay: fibrin DD(E) probe displacement, second cyclic peptide – biochemical, fluorescence polarization, human fibrin, counter-screen for fibrin DD(E)-Tn6 binding project, confirmation (AID 720621);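 also: 0% = median of compound wells and 100% = wells with Aha-Tn7 blocking peptide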
Settings: TRITC-Tn6 fluorescence polarization displacement, at 8.3 µM, stronger effect = higher value, 0% = median of compound wells, not DMSO

Chain of Fibrinogen beta chain (Homo sapiens) (P02675 whole entry, looked up): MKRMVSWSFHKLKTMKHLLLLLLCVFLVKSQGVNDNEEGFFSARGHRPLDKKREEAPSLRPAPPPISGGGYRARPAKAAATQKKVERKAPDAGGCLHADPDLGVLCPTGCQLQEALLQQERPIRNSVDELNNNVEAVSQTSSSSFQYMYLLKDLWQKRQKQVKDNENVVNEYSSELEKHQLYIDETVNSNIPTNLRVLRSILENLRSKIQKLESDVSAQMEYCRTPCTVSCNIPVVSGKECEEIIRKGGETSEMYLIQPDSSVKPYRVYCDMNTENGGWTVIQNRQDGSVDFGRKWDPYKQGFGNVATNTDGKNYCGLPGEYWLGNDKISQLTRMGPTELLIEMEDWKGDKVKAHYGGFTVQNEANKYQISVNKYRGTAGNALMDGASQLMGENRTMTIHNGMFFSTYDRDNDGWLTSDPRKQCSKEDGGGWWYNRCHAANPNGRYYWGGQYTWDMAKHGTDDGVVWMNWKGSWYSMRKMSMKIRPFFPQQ

SMILES	inhibition
CONc1nc2nonc2nc1NOC	0.1%
Cc1cc2ccccc2n1CCNC(=O)COc1ccc2ccccc2c1	4.66%
O=c1cc(Cn2nnc(-c3ccc(Cl)cc3)n2)nc2sccn12	0.44%
O=C(Nc1cccc(-c2nc3ccccc3[nH]2)c1)c1ccc(C(=O)Nc2cccc(-c3nc4ccccc4[nH]3)c2)cc1	4.67%
CCC1C(=O)NCCN1C(=O)c1ccc2nc(Cc3ccc(OC)cc3)oc2c1 (stereo unspecified)	-2.38%
Oc1ccc(N=Cc2sc3ccccc3c2Cl)cc1	-3.72%
Cc1ccc(-c2nc(C)sc2CC(=O)O)cc1	1.12%
CCOC(=O)N1CCN(Cc2nc(N)nc(Nc3ccc(C)cc3)n2)CC1	-2.92%
Cc1nn(C)cc1N1C(=O)c2cccc3c(N)ccc(c23)C1=O	12.5%
Cc1cc(C)c2nc(NC(=O)C3CCCO3)sc2c1 (stereo unspecified)	9.86%
Cc1cc2cc(CNC(=O)c3ccc(S(=O)(=O)N4CCOCC4)cc3)ccc2[nH]1	-5.66%
Cc1ccc(NC(=O)CN2CCc3ccccc3C2)cc1	-3.5%
O=c1[nH]n(-c2ccc([N+](=O)[O-])cc2)c(=O)c2ccccc12	-1.25%
COc1cc(NC(=O)c2ccc(CNc3c(N4CCCC4)c(=O)c3=O)cc2)cc(OC)c1OC	-3.04%
COc1ccc(N2C(=O)NC(NS(=O)(=O)c3ccc(Cl)cc3)(C(F)(F)F)C2=O)cc1 (stereo unspecified)	9.3%
CN1c2ccc(C=O)c3c(C=O)ccc(c23)N(C)C1(C)C	1.94%
O=C(NCCNc1ccccc1[N+](=O)[O-])c1ccccc1F	1.36%
CCOCC(=O)NCc1ccc2c(c1)cc(C)n2C	3.45%
CCc1cc(-c2nnc(SCC(=O)NC3CC3)n2C)cs1	0.11%
COc1ccc(Nc2nc(-c3cccnc3)nc3ccccc23)cn1	1.38%
CCc1ccccc1NC(=S)Nc1cc(OC)c(NC(=O)C(C)C)cc1OC	2.55%
Cc1ccc(-c2nn(-c3ccccc3)cc2/C=C/C(=O)Nc2cccc(S(N)(=O)=O)c2)cc1	9.5%
Cc1cc2nc3c(=O)[nH]c(=O)nc-3n(C[C@H](O)[C@H](O)[C@H](O)CO)c2cc1C	53.3% (active)
O=C(CCl)NNc1cccc(Cl)n1	-4.59%
Cc1nnsc1S(=O)(=O)Cc1ccccc1Cl	-7.19%
COc1ccc(Nc2nc(-c3ccccc3)cs2)cc1	3.89%
